Consider eleven molecules from PubChem BioAssay (NCI).

SMILES strings stand for the structures. The panel holds about 83,000 compounds, 20% with a hit somewhere; the sample as a whole holds those more often.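 Activity criterion: percent growth below 10, measured after cells in 96-well plates were exposed to a single compound concentration for 48 hours.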 Values without a mark were called inactive. Active and inactive are the calls of the source.

Among the test systems are NCI-H23 lung; NCI-H226 lung; NCI-H322M lung; HOP-62 NSCLC; NCI-H460 lung; HOP-92 NSCLC; NCI-H522 lung; A549/ATCC NSCLC; 786-0 renal; COLO 205 colon.
Common to all, as to assay: NCI-60 one-dose screen, 48 h (100 = growth as untreated, 0 = no growth, -100 = all killed)
Holding throughout (details): 10 µM unless noted

Take `N/C(=N\c1nc2ccc([N+](=O)[O-])cc2s1)C(Cl)(Cl)Cl`: the growth in the assay with NCI-H23 lung was 91.3%; in the assay on NCI-H226 lung, 85.2%; in the assay with NCI-H322M lung, 10.5%; in the assay on HOP-62 NSCLC, 41.9%; with NCI-H460 lung, 14.3%; in the assay with HOP-92 NSCLC, 36.2%. Besides, the growth in the assay with NCI-H522 lung was 85.3%; with A549/ATCC NSCLC it was 26.5%; with 786-0 renal it was 80.5%; in the assay with COLO 205 colon it was 32%.
On to `COc1ccc(C(=O)c2c(N)c(C#N)cn2-c2cccc(OC)c2)cc1`, for which the growth in the assay with NCI-H23 lung was 49.8%; in the assay with NCI-H226 lung, 63.5%; in the assay on NCI-H322M lung, 62.6%; with HOP-62 NSCLC, 30.6%; with NCI-H460 lung, 27.8%; with HOP-92 NSCLC it was 21.7%. The growth in the assay with NCI-H522 lung was 3.14% (active); in the assay on A549/ATCC NSCLC, 42.9%; in the assay on 786-0 renal, 37.5%; with COLO 205 colon, 25.3%.
With `Nc1ccc(-c2nnc(SCc3ccc(O)c4ncccc34)o2)cc1`, the growth with NCI-H23 lung was 3.69% (active); in the assay on NCI-H226 lung it was -12.5% (active); in the assay on NCI-H322M lung, -0.446% (active); with HOP-62 NSCLC, -5.24% (active); in the assay with NCI-H460 lung, -46.8% (active); with HOP-92 NSCLC, -36.8% (active). Also, the growth in the assay on NCI-H522 lung is -2.05% (active); in the assay with A549/ATCC NSCLC, -1.54% (active); in the assay with 786-0 renal, 7.93% (active); in the assay with COLO 205 colon it was 1.77% (active).
Regarding `CC1COc2c(N3CCN(C)CC3)c(F)cc3c(=O)c(C(=O)N/N=C/c4cc[nH]c4)cn1c23` (stereo not given), the growth in the assay on NCI-H23 lung is 41.1%; with NCI-H226 lung, 50%; in the assay on NCI-H322M lung, 65.7%; in the assay with HOP-62 NSCLC it was 38%; in the assay with NCI-H460 lung it was 0.46% (active); in the assay with HOP-92 NSCLC, 28%. Moreover, the growth in the assay on NCI-H522 lung is 13.8%; with A549/ATCC NSCLC it was -5.87% (active); with 786-0 renal, 1.52% (active); in the assay with COLO 205 colon it was 54.4%.
Turning to `O=C(Nc1ccc(Cl)cc1)Nc1nc2ccc([N+](=O)[O-])cc2s1`, the growth in the assay with NCI-H23 lung is -45.5% (active); in the assay with NCI-H226 lung, -15% (active); with NCI-H322M lung, 2.65% (active); with HOP-62 NSCLC, -33.5% (active); in the assay with NCI-H460 lung, -9.27% (active); with HOP-92 NSCLC, -25.9% (active). In addition, the growth was -21.3% (active) with NCI-H522 lung, 1.71% (active) in the assay with A549/ATCC NSCLC, 5.56% (active) in the assay with 786-0 renal and -62.6% (active) in the assay on COLO 205 colon.
Turning to `O=S(=O)(Nc1ccc2c(c1)OC(F)(F)O2)c1ccc(-c2cnc(C3CC3)o2)cc1`, the growth in the assay with NCI-H23 lung was 55.2%; in the assay with NCI-H226 lung it was 60.8%; in the assay with NCI-H322M lung, 83.3%; with HOP-62 NSCLC, 35.9%; in the assay with NCI-H460 lung, 17.3%; with HOP-92 NSCLC it was 66.7%. Besides, the growth was 43.2% in the assay with NCI-H522 lung, 47.7% in the assay on A549/ATCC NSCLC, 47.2% in the assay on 786-0 renal and 47.4% in the assay on COLO 205 colon.
`COc1ccc(CN2C(=O)/C(=C/c3nc(CO)cs3)SC2=S)cc1`: the growth is 92.6% in the assay with NCI-H23 lung; 101% in the assay on NCI-H226 lung; 97.5% in the assay on NCI-H322M lung; 104% in the assay on HOP-62 NSCLC; 100% in the assay on NCI-H460 lung; 63.4% in the assay on HOP-92 NSCLC. Moreover, the growth with NCI-H522 lung is 35.6%; with A549/ATCC NSCLC it was 95.7%; with 786-0 renal, 51.2%; in the assay on COLO 205 colon it was 118%.
In the case of `CCN1C(=O)N(CC)C2C1NN=C1SC(c3ccccc3)=CC(=O)N12` (stereo not given), the growth is 33% in the assay with NCI-H23 lung; 40.4% with NCI-H226 lung; 50.6% with NCI-H322M lung; 30.7% in the assay with HOP-62 NSCLC; 6.45% (active) in the assay on NCI-H460 lung; 44.3% with HOP-92 NSCLC. For the same molecule, the growth was -42.6% (active) in the assay on NCI-H522 lung, 36.3% with A549/ATCC NSCLC, 37.6% in the assay with 786-0 renal and -40.3% (active) with COLO 205 colon.
Turning to `Cc1nn(-c2ccc(Br)cc2)c2nc(CCl)[nH]c(=O)c12`, the growth in the assay on NCI-H23 lung is 103%; in the assay on NCI-H226 lung, 102%; in the assay on NCI-H322M lung, 104%; in the assay on HOP-62 NSCLC, 98.5%; in the assay with NCI-H460 lung it was 109%; in the assay on HOP-92 NSCLC, 101%. Besides, the growth with NCI-H522 lung is 85.5%; with A549/ATCC NSCLC, 96.9%; with 786-0 renal it was -88.8% (active); in the assay on COLO 205 colon it was 103%.
For `C/C(=N/Nc1nc(N/N=C(/C)c2ccc([N+](=O)[O-])cc2)nc(N2CCOCC2)n1)c1ccc([N+](=O)[O-])cc1`, the growth in the assay on NCI-H23 lung is 57.9%; with NCI-H226 lung, 41.9%; with NCI-H322M lung, 86.7%; in the assay with HOP-62 NSCLC, 86.2%; with NCI-H460 lung, 78.1%; with HOP-92 NSCLC it was 64.1%. Also, the growth is 61.7% in the assay on NCI-H522 lung, 73.9% in the assay with A549/ATCC NSCLC, 66.9% in the assay on 786-0 renal and 94.8% with COLO 205 colon.
For the molecule `Cc1cc(Cl)cc(NS(=O)(=O)c2ccc(-c3cnc(C4CC4)o3)cc2)c1`, the growth in the assay on NCI-H23 lung was 35.7%; in the assay on NCI-H226 lung, 60.5%; in the assay with NCI-H322M lung, 46.7%; in the assay on HOP-62 NSCLC, 41.7%; in the assay on NCI-H460 lung, 16.2%; in the assay on HOP-92 NSCLC, 66.5%. For the same molecule, the growth with NCI-H522 lung is 17.9%; in the assay on A549/ATCC NSCLC it was 31.8%; in the assay on 786-0 renal it was 49.4%; in the assay with COLO 205 colon, 2.78% (active).
